{"source": "PubChem BioAssay (NCATS)", "note": "Records with an inconclusive call do not appear. A call without a number means that no potency is given here. Calls of active or inactive are those of the source. The call rests on the fitted dose curve; in most records, active means well fitted inhibition curve with a large enough effect; inconclusive means small, poorly fitted or top-dose-only effect; inactive means flat fitted curve, though single readings scatter. Potency means the concentration at half of the fitted maximal effect."}
{"system": "UISO", "test": "qHTS assay to identify novel small-molecules to repurpose for Merkel cell carcinoma treatment (AID 1296009); further: nearly all actives have a fitted effect of over 60% in size", "conditions": "MCC and control cell lines, CellTiter-Glo viability, 72 h; series mostly up to 46 µM", "procedure,_shortened": "(§1)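 72 hr, 37 degree celsius; NPC 8-pt / MIPE 11-pt dose response; compound pinned in DMSO; CellTiter-Glo, 10 min RT, luminescence; normalized to no-cell and DMSO controls.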"}
{"smiles": "CN(C)CCOC1=Cc2ccccc2Sc2ccc(Cl)cc21", "Potency": "inactive"}
{"smiles": "CCCCC(CC)CNC(=O)CC(C)OC(=O)CCC(=O)O", "note": "(stereo not drawn)", "Potency": "inactive"}
{"smiles": "C[C@@H]1CCC[C@H](C)N1CCCC(O)(c1ccccc1)c1ccccn1", "note": "(stereo partly drawn)", "Potency": "inactive"}
{"smiles": "O=C1CCCc2c(O)cccc21", "Potency": "inactive"}
{"smiles": "C=CCOc1cc(Cl)ccc1C(=O)NCCN(CC)CC", "Potency": "inactive"}
{"smiles": "Cc1onc(-c2ccccc2)c1C(=O)Cl", "Potency": "inactive"}
{"smiles": "CCCCCCOC(=O)NC(=N)c1ccc(NCc2nc3cc(C(=O)N(CCC(=O)OCC)c4ccccn4)ccc3n2C)cc1", "Potency": "inactive"}
{"smiles": "CCN1CCN(C(=O)N[C@@H](C(=O)N[C@@H]2C(=O)N3[C@@H]2SC(C)(C)[C@H]3C(=O)O)c2ccccc2)C(=O)C1=O", "Potency": "inactive"}
{"smiles": "CCOC(=O)c1cc(=O)c2c(OCC(COc3cccc4oc(C(=O)OCC)cc(=O)c34)OC(=O)[C@@H](N)CCCCN)cccc2o1", "Potency": "inactive"}
{"smiles": "CC(C)C(=O)Nc1cccc(C(F)(F)F)c1", "Potency": "inactive"}
{"smiles": "C=C(C)C(=O)OCC(O)CO", "note": "(stereo not drawn)", "Potency": "inactive"}
{"smiles": "CC(Oc1c(Cl)cccc1Cl)C1=NCCN1", "note": "(stereo not drawn)", "Potency": "inactive"}
{"smiles": "CC(=O)OC/C=C(C)/C=C/C=C(C)/C=C/C1=C(C)CCCC1(C)C", "Potency": "inactive"}
{"smiles": "CC(C)(C)CC(=O)OCC(=O)[C@@]1(O)CC[C@H]2[C@@H]3CCC4=CC(=O)C=C[C@]4(C)[C@H]3[C@@H](O)C[C@@]21C", "Potency": "inactive"}
{"smiles": "CO[C@@H]1[C@@H](O[C@@H]2O[C@H](C)[C@@H](O[C@H]3C[C@@](C)(O)[C@@H](O)[C@H](C)O3)[C@H](N(C)C)[C@H]2O)[C@@H](CC=O)C[C@@H](C)[C@@H](O[C@@H]2CC[C@H](N(C)C)[C@@H](C)O2)/C=C/C=C/C[C@@H](C)OC(=O)C[C@H]1OC(C)=O", "Potency": "inactive"}
{"smiles": "N#CSCC(=O)O", "Potency": "inactive"}
{"smiles": "Cc1ccc(CCn2c3c(c4cc(Cl)ccc42)CN(C)CC3)cn1", "Potency": "inactive"}
{"smiles": "CO/N=C(/C(=O)N[C@@H]1C(=O)N2C(C(=O)OCOC(=O)C(C)(C)C)=C(C)CS[C@H]12)c1csc(N)n1", "Potency": "inactive"}
{"smiles": "CC(C)Cc1ccc(C(C)C(=O)OCc2ccccn2)cc1", "note": "(stereo not drawn)", "Potency": "inactive"}
{"system": "WaGa", "test": "qHTS assay to identify novel small-molecules to repurpose for Merkel cell carcinoma treatment (AID 1296009); further: nearly all actives have a fitted effect of over 60% in size", "conditions": "MCC and control cell lines, CellTiter-Glo viability, 72 h; series mostly up to 46 µM", "procedure,_shortened": "as §1"}
{"smiles": "C[C@@H](C1=C(CCN(C)C)Cc2ccccc21)c1ccccn1", "Potency": "inactive"}
{"smiles": "O=C1OC2(c3ccccc31)c1cc(I)c(O)c(I)c1Oc1c2cc(I)c(O)c1I", "Potency": "inactive"}
{"smiles": "CCOCCn1c(C2CCN(CCc3ccc(C(C)(C)C(=O)O)cc3)CC2)nc2ccccc21", "Potency": "inactive"}
{"smiles": "O=C(Oc1ccccc1)c1cccc(C(=O)Oc2ccccc2)c1", "Potency": "inactive"}
{"smiles": "CCc1cc2cc(OC)c(OC)cc2c(Cc2ccccc2)n1", "Potency": "inactive"}
{"smiles": "CCOc1ncc(F)c(=O)[nH]1", "Potency": "inactive"}
{"smiles": "COCCOCC(OC)OC", "Potency": "inactive"}
{"smiles": "O=C(O)c1ccc(OCCN2CCCCC2)cc1", "Potency": "inactive"}
{"smiles": "Oc1ccccc1", "Potency": "inactive"}
{"smiles": "O=C(O)c1ccccc1Nc1cc(Cl)ccc1C(=O)O", "Potency": "inactive"}
{"smiles": "COc1ccc2cc(C=O)ccc2c1", "Potency": "inactive"}
{"smiles": "O=C(O)[C@@H](O)[C@H](O)[C@H](O)[C@@H](O)C(=O)O", "Potency": "inactive"}
{"smiles": "CNC(=O)c1c(I)c(NC(C)=O)c(I)c(C(=O)O)c1I", "Potency": "inactive"}
{"smiles": "NCC[C@H](O)C(=O)N[C@@H]1C[C@H](N)[C@@H](O[C@H]2O[C@H](CN)[C@@H](O)[C@H](O)[C@@H]2O)[C@H](O)[C@@H]1O[C@H]1O[C@H](CO)[C@@H](O)[C@H](N)[C@@H]1O", "activity change, negative = cytotoxicity": "23.2% [at 0.597 µM] (inactive)"}
{"smiles": "O=C1Cc2cc(Cl)ccc2N1", "Potency": "inactive"}
{"smiles": "CCCCC(CC)CNC(=O)CC(C)OC(=O)CCC(=O)O", "note": "(stereo not drawn)", "Potency": "inactive"}
{"smiles": "C[C@@H]1CCC[C@H](C)N1CCCC(O)(c1ccccc1)c1ccccn1", "note": "(stereo partly drawn)", "Potency": "inactive"}
{"smiles": "O=C1CCCc2c(O)cccc21", "Potency": "inactive"}
{"smiles": "C=CCOc1cc(Cl)ccc1C(=O)NCCN(CC)CC", "Potency": "inactive"}
{"smiles": "Cc1onc(-c2ccccc2)c1C(=O)Cl", "Potency": "inactive"}
{"smiles": "CCN1CCN(C(=O)N[C@@H](C(=O)N[C@@H]2C(=O)N3[C@@H]2SC(C)(C)[C@H]3C(=O)O)c2ccccc2)C(=O)C1=O", "Potency": "inactive"}
{"smiles": "Oc1ccc(CCNCCCCCCNCCc2ccccc2)cc1O", "Potency": "10.6 µM (active)"}
{"smiles": "CC(C)C(=O)Nc1cccc(C(F)(F)F)c1", "Potency": "inactive"}
{"smiles": "C=C(C)C(=O)OCC(O)CO", "note": "(stereo not drawn)", "Potency": "inactive"}
{"smiles": "CCCCN(CCN(CCCC)C(=O)N1CCOCC1)C(=O)N1CCOCC1", "Potency": "inactive"}
{"smiles": "CC(Oc1c(Cl)cccc1Cl)C1=NCCN1", "note": "(stereo not drawn)", "Potency": "inactive"}
{"smiles": "CC(C)(C)CC(=O)OCC(=O)[C@@]1(O)CC[C@H]2[C@@H]3CCC4=CC(=O)C=C[C@]4(C)[C@H]3[C@@H](O)C[C@@]21C", "Potency": "inactive"}
{"smiles": "N#CSCC(=O)O", "Potency": "inactive"}
{"smiles": "CC(C)Cc1ccc(C(C)C(=O)OCc2ccccn2)cc1", "note": "(stereo not drawn)", "Potency": "inactive"}
